From publication PMC8384837, “Expanding the binding specificity for RNA recognition by a PUF domain” come the findings set out here.

Holding throughout (experiment): yeast three-hybrid, YBZ-1, SC-Leu-His + 0.5 mM 3-AT, 4 days
What all share (details): tags: N-Gal4 AD-HA kept; label: inside an RPR1-promoter hybrid RNA with tandem MS2 sites; ssRNA

The target in one assay is PUM1 PUF domain R5-LWG (Homo sapiens, UniProt Q14671 828-1176, C1007L;R1008W;Q1011G). Put shortly: (§1)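 Repeat regions from input (SC-Leu) and selection (SC-Leu-His + 0.5 mM 3-AT) plates were PCR-amplified and Illumina-sequenced after four days of growth. The cells were strain YBZ-1 with a LexA–MS2 coat fusion and a HIS3 reporter, co-expressing Pumilio-1 PUF domain libraries and matching RNA elements from a centromeric plasmid. The interaction score is the log change in variant frequency from input to selection, taken in log2 with a pseudocount of 1 for absent variants.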

For a further assay, the target named is PUM1 PUF domain R3-FSE (Homo sapiens, UniProt Q14671 828-1176, C935F;R936S;Q939E). Put shortly:
as §1

The target of the next assay is PUM1 PUF domain R3-MWS (Homo sapiens, UniProt Q14671 828-1176, C935M;R936W;Q939S). Put shortly:
as §1

The target of another assay is PUM1 PUF domain R8-YWK (Homo sapiens, UniProt Q14671 828-1176, N1122Y;Y1123W;Q1126K). In short, it runs like this:
as §1

The target of the next assay is T1, PUM1 PUF domain R6-CYL (Homo sapiens, UniProt Q14671 828-1176, N1043C;Q1047L).
T1 sequence: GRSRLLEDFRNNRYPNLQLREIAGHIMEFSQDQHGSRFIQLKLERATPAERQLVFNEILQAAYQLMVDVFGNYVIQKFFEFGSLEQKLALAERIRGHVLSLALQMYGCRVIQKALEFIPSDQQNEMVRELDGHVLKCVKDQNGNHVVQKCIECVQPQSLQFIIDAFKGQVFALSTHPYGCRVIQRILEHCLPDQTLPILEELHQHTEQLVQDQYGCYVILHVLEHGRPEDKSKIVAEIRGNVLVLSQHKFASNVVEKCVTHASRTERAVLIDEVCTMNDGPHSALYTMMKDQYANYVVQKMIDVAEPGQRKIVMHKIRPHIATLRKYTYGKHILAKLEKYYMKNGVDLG
In short, it runs like this:
as §1

The next assay has as its target PUM1 PUF domain R7-RVI (Homo sapiens, UniProt Q14671 828-1176, S1079R;N1080V;E1083I). In short, it runs like this:
as §1

The next assay has as its target T2, PUM1 PUF domain R6-MWE (Homo sapiens, UniProt Q14671 828-1176, N1043M;Y1044W;Q1047E).
T2 sequence: T1 sequence with C216M, Y217W, L220E
In short, it runs like this:
as §1

For a further assay, the target named is PUM1 PUF domain R1-RGQ (Homo sapiens, UniProt Q14671 828-1176, S863R;R864G). Put shortly:
as §1

Substitutions are numbered along the chain they refer to.

Consider “GGCUAGAACUAGUGGAUCCCCCGGCGCCCGGCGGCUCGAGCCCGGGUAAGUGUAAAUAGUCUGCAUGCCGCCGGGCGCCAUGCCUGCAGGUCGACUCUAGAAAACAUG”, for which the binding signal in the assay with PUM1 PUF domain R5-LWG is 2.19 log2 enrichment (interaction score).

In the case of “GGCUAGAACUAGUGGAUCCCCCGGCGCCCGGCGGCUCGAGCCCGGGUAAGUGUUAAUAGUCUGCAUGCCGCCGGGCGCCAUGCCUGCAGGUCGACUCUAGAAAACAUG”, the binding signal with PUM1 PUF domain R5-LWG was 3.88 log2 enrichment (interaction score).

For the sequence “GGCUAGAACUAGUGGAUCCCCCGGCGCCCGGCGGCUCGAGCCCGGGUAAGUGUAAGUAGUCUGCAUGCCGCCGGGCGCCAUGCCUGCAGGUCGACUCUAGAAAACAUG”, the binding signal is 3.22 log2 enrichment (interaction score) with PUM1 PUF domain R3-FSE and 5.62 log2 enrichment (interaction score) with PUM1 PUF domain R3-MWS.

On to “GGCUAGAACUAGUGGAUCCCCCGGCGCCCGGCGGCUCGAGCCCGGGUAAGCGUAAAUAGUCUGCAUGCCGCCGGGCGCCAUGCCUGCAGGUCGACUCUAGAAAACAUG”, for which the binding signal in the assay with PUM1 PUF domain R8-YWK was 2.04 log2 enrichment (interaction score).

Consider “GGCUAGAACUAGUGGAUCCCCCGGCGCCCGGCGGCUCGAGCCCGGGUAAGUGAAAAUAGUCUGCAUGCCGCCGGGCGCCAUGCCUGCAGGUCGACUCUAGAAAACAUG”, for which the binding signal with PUM1 PUF domain R6-CYL was 5.18 log2 enrichment (interaction score).

On to “GGCUAGAACUAGUGGAUCCCCCGGCGCCCGGCGGCUCGAGCCCGGGUAAGUUUAAAUAGUCUGCAUGCCGCCGGGCGCCAUGCCUGCAGGUCGACUCUAGAAAACAUG”, for which, in the assay with PUM1 PUF domain R7-RVI, the binding signal was 2.39 log2 enrichment (interaction score).

Consider “GGCUAGAACUAGUGGAUCCCCCGGCGCCCGGCGGCUCGAGCCCGGGUAAGUGGAAAUAGUCUGCAUGCCGCCGGGCGCCAUGCCUGCAGGUCGACUCUAGAAAACAUG”, for which the binding signal in the assay with PUM1 PUF domain R6-MWE is 4.52 log2 enrichment (interaction score).

“GGCUAGAACUAGUGGAUCCCCCGGCGCCCGGCGGCUCGAGCCCGGGUAAGUGUAAAUUGUCUGCAUGCCGCCGGGCGCCAUGCCUGCAGGUCGACUCUAGAAAACAUG”: the binding signal with PUM1 PUF domain R1-RGQ was 2.29 log2 enrichment (interaction score).
